# MmCpn inh – blocks the Methanococcus maripaludis chaperonin Mm-Cpn. 330,000 compounds, 0.031% hits. AID 504842. Potency, µM (titrated, usually from 76.9 µM), without a hit: at the top dose activity, negative = inhibition, most hits filed as inhibitors. purified Mm-Cpn ATPase, ADP Transcreener TR-FRET; note: potency is the fitted concentration of half-maximal effect; % is set by controls: 0 for no effect and ±100 for the full control effect; nearly all actives have a fitted effect of over 80% in size
#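 Purified archaeal chaperonin (25 nM final) was preincubated with compound for 10 min at 37°C, then ATP (10 uM final) was added for 30 min at 37°C in Tris pH 7.4/KCl/MgCl2/DTT buffer. ADP was quantified by HTRF Transcreener TR-FRET.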
# uPA generation – blocks generation of uPA at the cell surface; 330,000 compounds, 0.31% hits; Potency, µM (highest dose often 38.3 µM), for the others: at the highest dose activity change, negative = inhibition, most hits filed as inhibitors; cell surface uPA generation assay, qHTS; active = well fitted inhibition curve with a large enough effect; inconclusive = small, poorly fitted or top-dose-only effect; inactive = no such curve, though single readings can be large or run the other way; tested in mouse RAW 264.7 cells; note: potency is the fitted concentration of half-maximal effect; % is set by controls: 0 for no effect and ±100 for the full control effect; nearly all actives have a fitted effect of over 55% in size
# MBNL1-CUG inh – inhibitors of human MBNL1 binding to CUG repeat RNA. TR-FRET MBNL1-His/biotin-(CUG)12 binding, 665/545 ratio. Potency, µM (top dose mostly 57.5 µM), inactives show top-dose activity change, negative = inhibition, actives largely listed as inhibitors. 280,000 compounds, 0.036% hits. AID 2675; active = well fitted inhibition curve with a large enough effect in the signal ratio, with a control signal flat, not every such curve was filed as active; inconclusive = small, poorly fitted or top-dose-only effect, or effect the other way, or a change in a side signal; inactive = no such curve, though single readings can be large or run the other way; the % refers to the signal ratio; note: potency is the fitted concentration of half-maximal effect; % is set by controls: 0 for no effect and ±100 for the full control effect
# Target sequence (Q9NR56 whole entry, looked up): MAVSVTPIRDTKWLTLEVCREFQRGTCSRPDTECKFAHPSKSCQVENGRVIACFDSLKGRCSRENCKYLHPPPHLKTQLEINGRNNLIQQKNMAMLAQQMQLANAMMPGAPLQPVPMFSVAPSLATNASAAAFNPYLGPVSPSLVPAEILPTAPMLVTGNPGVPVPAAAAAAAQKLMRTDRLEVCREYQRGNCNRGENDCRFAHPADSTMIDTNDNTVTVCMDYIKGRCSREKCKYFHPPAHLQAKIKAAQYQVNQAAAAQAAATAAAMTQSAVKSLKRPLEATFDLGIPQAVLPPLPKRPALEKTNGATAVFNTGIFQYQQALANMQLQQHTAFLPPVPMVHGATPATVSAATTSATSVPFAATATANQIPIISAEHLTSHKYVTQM
#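 Compounds (final 92 nM to 58 uM) are added to His-tagged MBNL1 and biotin-(CUG)12, then terbium anti-His antibody and streptavidin-XL665 (5 nM final). After 60 min at room temperature, the 665/545 nm ratio is read.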
# Epigenetic reg – derepresses silenced GFP reporter in murine cells; Potency, µM (titrated, usually from 53.9 µM), without a hit: top-dose GFP activation, usual class: activators; AID 1865; murine LDR cells, GFP reporter derepression, 30 h; 280,000 compounds, 0.2% hits; note: potency is the fitted concentration of half-maximal effect; % of control where 0% means no effect; nearly all actives have a fitted effect of over 60% in size
#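 Reporter derepression read as number of fluorescent GFP-positive objects, 20-120 um in size, counted by laser-scanning cytometer. Mouse LDR line with an epigenetically silenced CMV-GFP locus; compound incubation 30 h, 37 C.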
# Akt phos inh – Akt phosphorylation inhibition; Neuro2A IGF-stimulated pAkt S473 HTRF, 20 min; active compounds read low; activity change, % for hits at 50 µM; 360,000 compounds, 0.32% hits; AID 651550; in the data active = activity change below about -80%; inconclusive = mostly about -51% to -80%; note: % is set by controls: 0 for no effect and ±100 for the full control effect
#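 Single-point screen (50 µM final compound) in Neuro2A cells stimulated 20 min with 6 nM IGF at 37 deg C. After lysis, Ser473-phosphorylated Akt read by HTRF (ex 330 nm, em 615/665 nm) as the 665/615 ratio.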
# CCT modulator – modulators of cytosolic chaperonin (CCT/TRiC) activity; purified chaperonin ATPase assay, HTRF ADP detection, 30 min; activity change, % (no concentration beside the values), hits read low; 360,000 compounds, 0.3% hits; in the data active = activity change below about -30%; note: % is set by controls: 0 for no effect and ±100 for the full control effect
#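 TRiC at 40 or 20 nM final (batch-dependent) in 30 mM Tris pH 7.4, 100 mM KCl, 5 mM MgCl2, 1 mM DTT, with compound at single 76 uM and 10 uM ATP, 30 min at 37 deg C. ADP detected by HTRF Transcreener, 665/615 ratio.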
# Starred values were filed as active, the others as inactive; i = inactive; ? = inconclusive; / = not tested or not shown; ! = a repeat was not active; [ ] = dose if it differs, or a comment. In the library only some 0.97% were active in any assay of this set; here they are far more common. Unless noted, calls come from the whole dose curve; as a rule, active = well fitted curve in the direction sought with a large enough effect; inconclusive = small, poorly fitted or top-dose-only effect, or another doubt; inactive = no such curve, though single readings can be large; an effect the other way counts as inactive or inconclusive.
SMILES,MmCpn inh,uPA generation,MBNL1-CUG inh,Epigenetic reg,Akt phos inh,CCT modulator
O=C(Nc1nnc(-c2ccco2)o1)C1CC1,-0.7%,-6.3%,0.9%,-1.2%,i,-5.3
COC(=O)c1ccc(C2c3c(oc4cc(C)c(C)cc4c3=O)C(=O)N2c2ccccn2)cc1 (stereo not given),/,/,/,1.9%,/,/
C=CCc1c(C)nc2cc(-c3ccc(C)cc3)[nH]n2c1=O,1.8%,11.2µM*,-0.4%,/,i,-1.3
Cn1c(CN2CCCCC2)nc2cc(NC(=O)c3ccc(Cl)cc3)ccc21,0.6%,/,-3.9%,1.0%,i,-47.6*
Cc1ccc(S(=O)(=O)N2[C@@H](c3ccc(Cl)cc3)C(C(=O)O)=C[C@H]2C(C)(C)C)cc1,0.4%,9.0%,/,/,i,-0.9
CCS(=O)(=O)c1ccccc1C(=O)N(Cc1cccnc1)c1nc2cc(C)c(C)cc2s1,/,/,/,12.0%,/,/
COc1ccc(Nc2nc(N)nc(CSc3nc(C)cc(C)n3)n2)cc1,-7.8%,/,2.0%,2.4%,i,2.5
CNc1n[nH]c(-c2ccccc2)n1,/,/,/,/,i,0.3
CC(C)=CC(=O)N1CC[C@@H](N2CCN(c3ccccc3F)CC2)[C@H](O)C1,0.4%,-1.2%,0.6%,/,i,0.2
Cc1cccnc1NC(=O)c1cccc(S(=O)(=O)N2CCN(c3ccccc3)CC2)c1,0.9%,-7.3%,/,/,i,-1.6
COC(=O)c1ccc2nc(C)cc(Nc3ccccc3C)c2c1,-1.1%,2.9%,-3.7%,-0.1%,i,-2.9
O=C(NCCn1cc(SCc2ccccc2F)c2ccccc21)c1cccs1,/,/,/,-1.1%,/,/
COc1ccccc1-c1sc2ccccc2c1-c1ccccc1OC,56.2µM*,-6.0%,/,/,i,-9.5
COc1ccc(Nc2ncc3c(n2)CC(c2ccc(OC)cc2)CC3=O)cc1 (stereo not given),-0.2%,-3.0%,-0.1%,-0.8%,i,-11.4
COc1cc2c(-c3ccc4cc[nH]c4c3)c(-c3ccsc3)oc(=O)c2cc1OC,-8.4%,19.5%,/,/,i,-1.8
Oc1ccccc1N=Cc1c(O)ccc2oc3c(c12)CCCC3,-0.6%,4.47µM*,/,0.0%,i,-1.3
CCCCCCc1nc2c(=O)[nH]c3ccccc3c2o1,-0.9%,6.0%,21.0%,-1.0%,-87.5%*,-3.3
CN1CCN(Cc2cc(COCc3ccccc3)c3cccnc3c2O)CC1,2.1%,-11.5%,?,3.55µM*,i,-0.5
Cc1cc(NC(=O)CSc2nc3ccccc3cc2C#N)no1,-5.8%,-1.0%,32.1%,/,i,-93.6*
Cc1ccc(S(=O)(=O)Nc2ccc3c(c2)C(=O)N([C@H](C)CO)C[C@H](C)[C@H](CN(C)C(=O)Nc2cccc4ccccc24)OCCCC[C@@H](C)O3)cc1,/,/,/,/,i,-30.9*
COc1ccc(-n2c3c(cc(C#N)c2=O)C(=O)CCC3)cc1,-1.2%,-0.4%,4.5%,-0.2%,i,-33.8*
Cn1cccc1/C=N/NC(=O)c1cc2ccccc2cc1O,-2.0%,3.6%,13.0%,/,i,-0.4
O=C(Nc1ccc(N2CCCC2)cc1)c1ccccc1F,-2.9%,?,13.2%,2.0%,-85.3%*,0.0
O=C(Nc1ccc2c(c1)OCCO2)C1CCCN(S(=O)(=O)c2cccs2)C1 (stereo not given),0.6%,0.4%,-9.1%,0.0%,-108.2%*,-11.2
Cc1cc(C)nc(SCNC(=O)c2ccc(F)cc2)n1,-1.9%,-3.6%,-6.1%,0.9%,i,-32.4*
SMILES,MmCpn inh,uPA generation,MBNL1-CUG inh,Epigenetic reg,Akt phos inh,CCT modulator
O=C1c2ccccc2C(c2nnnn2Cc2ccccc2)N1Cc1cccs1 (stereo not given),/,/,/,/,i,0.3
COc1cc(C(=O)Nc2cccc(C)c2C)ccc1OCC(=O)N1CCOCC1,3.0%,-7.0%,/,/,i,-33.6*
Cc1c(C(=O)OCc2ccccc2)[nH]c2c1C(=O)CC(c1ccco1)C2 (stereo not given),-13.3%,1µM*,0.7%,4.6%,i,0.5
NC(=S)NN=C1CCCCCCCCC1,/,-2.3%,/,/,i,0.2
Cc1ccc(C)c(NS(=O)(=O)c2cc(C(=O)O)ccc2Cl)c1,/,/,/,-1.5%,/,/
CC(=NC1CC1)c1c(-c2ccccc2)[nH]n(-c2nc3ccccc3s2)c1=O,-0.6%,/,5.7%,-2.4%,i,1.9
O=C(Nc1ccc(Cl)cc1)Nc1ccccc1CC[N+](=O)[O-],0.0%,1.6%,/,2.7%,i,-1.0
Cc1cccnc1NC(=O)c1ccc(Cl)c(S(=O)(=O)N2CCCCCC2)c1,-1.5%,-1.0%,-2.0%,/,i,3.0
C=CCNC(=O)Nc1ccc2nc(C)sc2c1,3.4%,-0.3%,31.6µM*,-1.9%,i,-0.7
CCCSc1cc(N2CCN(C)CC2)nc(-c2ccc(OC)cc2)n1,-1.3%,7.5%,-4.6%,-0.8%,-88.6%*,0.8
CCN(CC)c1ccc(/C=C/C(=O)C2C(=O)C=C(C)OC2=O)cc1 (stereo not given),-0.2%,-6.4%,11.4%,11.2µM*,i,-0.3
CCCCN1C(=O)/C(=C/C=C2\N(C)c3ccccc3C2(C)C)SC1=S,-1.1%,/,1.6%,2.51µM*,/,/
O=C(NCc1ccccc1)N1CCC(n2cnc3cc(F)ccc32)CC1,5.0%,1.6%,0.4%,-4.4%,-112.3%*,-3.1
CCCCNc1c(-c2ccc(-c3ccc(OC)cc3)c(OC)c2)nc2ccccn12,-3.7%,12.6µM*,/,/,i,0.8
CCCN(CC1CC1)C(=O)COc1ccccc1C(=O)NCc1ccccc1,-9.0%,1.5%,2.6%,-5.0%,-110.0%*,-5.3
CN(C)CC[C@H](c1ccc(Cl)cc1)c1ccccn1,/,/,/,2.4%[16.9 µM],/,/
NC(=O)C1CCN(C(=O)CN2C(=O)c3ccccc3S2(=O)=O)CC1,-1.2%,/,-2.8%,2.2%,i,-41.5*
Cc1ccc2nc(-c3ccccc3)cn2c1,-4.3%,-13.8%,9.1%,0.0%,i,0.4
COc1cc(C23CCCN(CCC(C(C)(C)C)C2)C32OCCO2)cc(OC)c1OC (stereo not given),/,/,/,/,i,1.1
CCOC(=O)N1CCN(CCC(=O)Nc2cccc(Br)c2)CC1,-2.5%,5.9%,-11.0%,4.8%,i,-95.6*!
CC(=O)NC1=C(NC2CCS(=O)(=O)C2)C(=O)c2ccccc2C1=O (stereo not given),-0.3%,?,?,0.0%,i,-44.2*
OCCNCCSc1ccc(Cl)cc1,?,-21.2%,-0.5%,0.0%,i,0.0

# Compound activity (PubChem BioAssay)
